Inconclusive results are not listed. Unmarked numbers belong to inactive results. Activity calls are given as the source filed them. Calls come from the whole dose curve; as a rule, active = well fitted cell-killing curve with a large enough effect; inconclusive = small, poorly fitted or top-dose-only effect, or effect the other way; inactive = flat fitted curve, though single readings scatter.
% is set by controls: 0 for no effect and ±100 for the full control effect; potency is the fitted concentration of half-maximal effect.

This test deals with SKOV3. Put plainly: Primary qHTS to identify gynecologic anti-cancer compounds using libraries of approved drugs and bioactive compounds (AID 1345084). Note: nearly all actives have a fitted effect of over 55% in size. The settings on record: Gynecologic cancer cell panel viability, ATPlite luminescence, 48 h; series mostly up to 57.5 µM. The method, boiled down:
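ATP-based viability (ATPlite), 1,000 cells/well, 16 h pre-incubation, 48 h compound at 37 C, 5% CO2, 15 min RT before read.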
Take `CCCCNc1ncc(C(=O)NCc2ccc(-n3ccnc3)cc2)c(NC2CCC(O)CC2)n1` (centres undefined): the Potency result was “inactive”.
For the compound `COC(=O)C1=CO[C@@H](O[C@@H]2O[C@H](CO)[C@@H](O)[C@H](O)[C@H]2O)[C@H]2[C@@H]1C=C[C@]21C=C([C@H](C)OC(=O)/C=C/c2ccc(O)cc2)C(=O)O1`, the Potency was 8.91 µM (active).
As for `C/C=C(/C)C(=O)OC1CC(C)(C)CC2C3=CCC4C5(C)CCC(O[C@@H]6O[C@H](C(=O)O)[C@@H](O)[C@H](O)[C@H]6O[C@@H]6O[C@H](CO)[C@H](O)[C@H](O[C@@H]7OC[C@H](O)[C@H](O)[C@H]7O[C@@H]7O[C@H](CO)[C@@H](O)[C@H](O)[C@H]7O)[C@H]6O)C(C)(C)C5CCC4(C)C3(C)C(O)C(O)C12CO` (some centres undefined), the activity change, negative = cytotoxicity is -5.71% [at 6.55 µM].
For `C=C(C)C1CC(O)C(C)C12CC(O)C1(C)OC1C2O` (centres undefined), the Potency is 7.94 µM (active).
The same measure, in the same setting: the result for `CN1CCC(NC(=O)c2cc(-c3c(O)cc(O)cc3Oc3ccc([N+](=O)[O-])cc3)on2)CC1` reads 1.58 µM (active).
Regarding `C=C1CC[C@@H]2[C@](C)(CO)[C@H](O)CC[C@@]2(C)[C@@H]1CC(=O)C1=CCOC1=O`, the Potency result was “inactive”.
Take `COC1C(O)C(OC2CCC3(C)C(CCC45CCC6C7(COC(=O)C7)OC4(O)C6(C)CCC35)C2)OC(C)C1OC1OC(CO)C(OC2OC(CO)C(O)C(O)C2O)C(O)C1O` (centres undefined): the activity change, negative = cytotoxicity was -3.24% [at 11.6 µM].
For `CNc1ccc([N+](=O)[O-])c(Nc2ccc3[nH]ncc3c2)n1`, the Potency entry was “inactive”.
Turning to `Cc1[nH]c(/C=C2\C(=O)Nc3ccc(S(=O)(=O)N(C)c4cccc(Cl)c4)cc32)c(C)c1C(=O)N1CCN(C)CC1`, the Potency result was “inactive”.
